High-throughput results from PubChem.
A selection: hits, their analogues and other compounds. The true share with any hit is near 4.8%.
SMARCA2 act – increases SMARCA2 function in MMTV reporter cells. activation, % at 9.1 µM. actives 1% (n = 370,000). MG213 cells, MMTV-luciferase reporter, dexamethasone, overnight. AID 652017; in the data active means activation above about 7.8%;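 further: 0% = vehicle wells and 100% = reference activator wells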
DAX1 inh-1 – inhibitors of human orphan nuclear receptor DAX1 (NR0B1); actives 0.99% (n = 340,000); HEK293 Gal4-DAX1 luciferase reporter, luminescence; P51843; AID 504766; inhibition, % at 6.75 µM;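 active means inhibition above the mean over all tested compounds plus 3 SD, cut at about 4.2% in these data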;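 further: 0% = DAX1-transfected cells with DMSO and 100% = empty-vector control cells with DMSO; inhibition shows as a rise in luminescence from relieved DAX1 repression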
Target sequence (P51843 207-470 limits assumed): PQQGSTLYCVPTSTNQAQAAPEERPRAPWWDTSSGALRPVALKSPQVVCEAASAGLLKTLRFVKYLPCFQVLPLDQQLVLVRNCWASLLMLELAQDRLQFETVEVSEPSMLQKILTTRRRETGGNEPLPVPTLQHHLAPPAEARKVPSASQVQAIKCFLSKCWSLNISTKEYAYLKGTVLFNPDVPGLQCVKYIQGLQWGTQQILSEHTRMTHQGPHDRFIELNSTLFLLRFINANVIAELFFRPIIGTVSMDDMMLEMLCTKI
DAX1 inh-2 – inhibitors of DAX1 repression of SF-1 activated StAR promoter; HEK293T StAR-luciferase reporter, SF-1/DAX-1 repression relief; inhibition, % at 6.8 µM; actives 1.1% (n = 370,000); AID 652010;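 active means inhibition above the mean over all tested compounds plus 3 SD, cut at about 3.6% in these data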;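 further: 0% = DAX-1 cells with DMSO and 100% = cells lacking DAX-1 with DMSO; higher inhibition means more luminescence from relief of DAX-1 repression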
ssDAF12 agonist – activators of S. stercoralis DAF-12 nuclear receptor | HEK293 ssDAF-12/GRIP1 lit1-tk-luc reporter, luminescence; % of 3 µM dafachronic acid response | activation, % at 6.8 µM | actives 1% (n = 370,000) | AID 652126;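 active means activation above the mean over all tested compounds plus 3 SD, cut at about 0.9% in these data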;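 further: 0% = DMSO-only wells and 100% = 3 µM delta7-dafachronic acid wells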
hcDAF-12 act – activators of H. contortus DAF-12 nuclear receptor. HEK293 hcDAF-12 lit1-tk-luc reporter, luminescence; 0% DMSO, 100% Δ7-dafachronic acid. activation, % at 6.8 µM. actives 1.4% (n = 370,000). AID 652067;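 active means activation above the mean of all tested compounds plus 3 SD, cut at about 5.5% in these data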;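 further: 100% = response to 3 µM Δ7-dafachronic acid high control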
hgDAF12 agonist – agonists of H. glycines DAF-12 nuclear receptor. activation, % at 6.8 µM. HEK293 GAL4-hgDAF12 UAS-luciferase reporter, agonist luminescence; normalized to butyrate control. actives 1.8% (n = 370,000);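 active means activation above a cutoff set at the mean of all screened compounds plus 3 SD, cut at about 10% in these data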;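 further: 0% = DMSO wells and 100% = sodium butyrate wells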
Active calls of the source: *; · = no result given.

SMILES	SMARCA2 act	DAX1 inh-1	DAX1 inh-2	ssDAF12 agonist	hcDAF-12 act	hgDAF12 agonist
CCOC(=O)c1cc(C(=O)Nc2ccc(C)c(F)c2)nn1C	4	3	3	-1	5	11*
O=C(NCc1ccc(Cl)cc1)c1noc2c1CCCC2	-2	-1	0	-1	-1	3
Cc1ccc(N=Nc2c(C)[nH]n(C(N)=S)c2=O)cc1	6	2	1	1.0*	3	6
O=C1C2C3C=CC(C3=C3CCCCC3)C2C(=O)N1c1ccccc1 (stereo not given)	-1	-1	0	-1	-1	0
Cc1ccc(N=Nc2c(N)n(-c3ccccc3)[nH]c2=O)cc1	5	3	1	0	5.6*	9
COc1ccc(C(=O)NN/C(C)=C/C(=O)c2ccccc2)cc1	-1	0	-1	-1	1	2
O=C(CCCN1C(=O)/C(=C/c2ccc3c(c2)OCO3)SC1=S)Nc1cccc(C(=O)O)c1	-7	0	-3	-2	-6	-5
CCOC(=O)CN1C(=O)/C(=C/c2ccccc2Br)Oc2ccccc21	-1	1	1	-1	5.6*	-2
COC(=O)[C@@H](Cc1c[nH]c2ccccc12)NCc1cccc(B(O)O)c1	1	0	-1	0	5.8*	-2
CC(C)N1CCc2c(sc(NC(=O)CCc3ccccc3)c2C(N)=O)C1	-1	0	1	-1	3	-1
Cc1cc(NC(=O)CCCC(=O)N(CC(=O)NCCc2ccccc2)Cc2ccc(F)cc2)no1	-1	0	-1	1.1*	0	-2
COc1ccc(C(=O)N2CCN(CCNC(=O)C(=O)Nc3ccc(F)cc3)CC2)cc1	2	0	0	-1	0	-1
CCC(CO)Nc1ccn2nc(-c3cccs3)cc2n1 (stereo not given)	3	·	3.9*	0	4	11*
CC(=O)c1ccc(N=Nc2c(C)[nH]n(-c3ccccc3)c2=O)cc1	-1	0	0	0.9*	2	-2
C/C(COc1ccccc1)=N\NC(=O)c1nnn(-c2nonc2N)c1CSc1ccc(C)cc1	-2	0	-2	-2	-1	0
O=C(Nc1nnc(/C=C/c2ccccc2)s1)c1ccco1	0	-1	0	1.6*	0	5
CCC(CO)NCc1ccccc1OC(C)C (stereo not given)	0	5.0*	-1	-1	0	-1
O=C(O)CN1C(=O)NC2(CCOc3ccccc32)C1=O (stereo not given)	0	2	0	-1	-2	2
Cc1cc(SCC(=O)N/N=C/c2ccc(O)cc2O)nc2ccccc12	-3	-1	-2	-2	-3	-9
COC(=O)[C@@H](Cc1c[nH]c2ccccc12)NC(=O)CCC(=O)c1ccc(F)cc1	-2	0	0	0	5.6*	0
Oc1ccccc1C=NN=C1c2ccccc2-c2ccccc21	-2	1	-1	2.1*	3	3
S=c1[nH]cnc2sc(Nc3ccccc3)nc12	5	1	0	0	5.8*	5
Nc1nnc(/C=C/c2ccccc2)s1	6	-1	1	-1	5.8*	6
COC(=O)c1ccccc1NC(=O)CN(c1ccc(C)cc1)S(C)(=O)=O	3	0	0	-1	-2	0
CC(=O)c1ccc(N=Nc2c(C)[nH][nH]c2=O)cc1	4	5.5*	0	-1	0	0
SMILES	SMARCA2 act	DAX1 inh-1	DAX1 inh-2	ssDAF12 agonist	hcDAF-12 act	hgDAF12 agonist
Cc1[nH]n(-c2ccccc2)c(=O)c1N=Nc1ccccc1	2	1	1	1	6.0*	8
O=C(O)c1oc2ccc(Br)cc2c1-n1cccc1	-4	7.0*	0	-1	1	0
O=C(CN1CCN(c2ccccc2)CC1)Nc1scc2c1c(=O)oc1ccccc12	0	4.7*	1	0	0	0
C#CC(C)OC(=O)C(C)NC(=O)c1ccccc1 (stereo not given)	-1	-1	0	-1	-1	3
O=CNC(n1cnc2c(N3CCOCC3)ncnc21)C(Cl)(Cl)Cl (stereo not given)	-1	10.0*	0	0	-1	-2
O=C(COC(=O)c1ccccc1Br)NCCC1=CCCCC1	7	2	1	-1	0	5
NNc1nc(-c2ccccc2Cl)nc2ccccc12	-2	1	0	-1	1	-1
Cc1c(C(=O)Oc2ccc(F)cc2)sc2ncn(Cc3cccc(F)c3)c(=O)c12	1	-1	0	-1	-2	-1
CC(C)Sc1nnc(NC(=O)c2ccco2)s1	3	1	2	1.8*	0	8
Cn1nnc2cc(C(=O)Nc3ccccc3F)ccc21	3	-2	1	0	0	1
CCCc1nn(C)c(C(N)=O)c1[N+](=O)[O-]	0	1	1	1.0*	5	2
COc1ccc2oc(C(=O)OCC(=O)NC3CC3)c(C)c2c1	-1	0	1	-1	0	2
COC(=O)[C@@H](NC(=O)N1CCC(C)CC1)C(C)C	3	4.9*	0	-1	-1	4
O=S(=O)(Nc1c(O)ccc2ccccc12)c1ccccc1	-1	-1	1	0	3	0
O=c1[nH]c2cccnc2c2ccsc12	1	5.9*	0	0	0	-2
OC(CNCC1(N2CCCCC2)CCCCC1)COc1ccc(Cl)cc1Cl (stereo not given)	-2	0	0	-2	-1	-3
CCN(CC(=O)NCc1ccc(F)cc1)Cc1nc2ccccc2c(=O)[nH]1	1	-1	0	-1	-2	0
O=C(CC(=O)c1ccccc1)Nc1cccnc1	2	0	1	-2	0	1
Cc1nn(C)cc1/C=C/C(=O)c1ccc(O)cc1	7	1	2	-1	3	11*
COc1ccc(NC(=O)C(=O)NCCN2CCN(C(=O)c3ccc(C)cc3)CC2)cc1	2	1	0	1.2*	-3	-1
CC(Sc1nnc(CC(C)c2ccccc2)n1N)C(N)=O (stereo not given)	-1	1	0	-1	-2	-1
COC(=O)[C@]12C[C@H](CC(=O)N3CCC(c4ccccc4)CC3)C(=O)N(Cc3ccc(Cl)cc3Cl)C1=C[C@H](C(C)(C)C)O[C@@H]2C	-1	·	0	1.1*	-1	-3
CC(C)(C)OC(=O)Nc1ccccc1-n1nnnc1C(C(=O)c1ccc(F)cc1)N1CCOCC1 (stereo not given)	0	·	1	0	0	1
CCOc1cc(/C=N/n2nnnc2N)ccc1OCc1c(C)no[n+]1[O-]	-3	1	-1	-1	-1	1
NC(=O)NCCC1=CCCCC1	-1	-1	1	-1	-2	-1
